Legend:
Assay in all cases: PBM binding z-score (relative to random genomic background probes); higher = stronger binding; sequences stand for … in GC…GCGATTGACAGCGTAGAATGAAGG
[1] = system: FXR:RXRa (NR concentration 270 nM, RXRa partner concentration 90 nM)
How it was run: (§1)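 Ligand-free nuclear receptor dimers were bound for 1 h to custom Agilent 4×180K protein-binding microarrays. Detection used antibodies against each partner (one per run). Binding z-scores rest on regression-normalized fluorescence, with random background probes as the reference.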

[2] = system: LXRa:RXRa (NR concentration 270 nM, RXRa partner concentration 90 nM)
How it was run: as §1

[3] = system: LXRa homodimer (NR concentration 270 nM)
How it was run: as §1

[4] = system: LXRb:RXRa (NR concentration 270 nM, RXRa partner concentration 90 nM)
How it was run: as §1

[5] = system: LXRb homodimer (NR concentration 270 nM)
How it was run: as §1

[6] = system: PPARa:RXRa (NR concentration 270 nM, RXRa partner concentration 90 nM)
How it was run: as §1

[7] = system: PPARg:RXRa (NR concentration 180 nM, RXRa partner concentration 90 nM)
How it was run: as §1

[8] = system: PPARg:RXRa 270nM:90nM, anti-RXR (NR concentration 270 nM, RXRa partner concentration 90 nM)
How it was run: as §1

[9] = system: PPARg:RXRa 30nM:10nM, anti-RXR (NR concentration 30 nM, RXRa partner concentration 10 nM)
How it was run: as §1

[10] = system: PPARg:RXRa 90nM:30nM, anti-RXR (NR concentration 90 nM, RXRa partner concentration 30 nM)
How it was run: as §1

Sequence | PBM binding z-score [1] | PBM binding z-score [2] | PBM binding z-score [3] | PBM binding z-score [4] | PBM binding z-score [5] | PBM binding z-score [6] | PBM binding z-score [7] | PBM binding z-score [8] | PBM binding z-score [9] | PBM binding z-score [10]
CTCTAAAGGTCGGTTGAGGTGAGTATACGGATAA | 2.41 | 2.21 | 0.211 | 1.61 | 0.152 | 2.87 | 0.622 | 1.44 | 0.122 | 0.958
GATACAGGGTCAAGGCCAGTGTACGCGTATTGAT | 6.59 | 4.26 | -0.145 | 3.52 | -0.211 | 5.6 | 5.69 | 5.76 | 2.44 | 4.1
ATCGAAAGGTCGAGGTGAGGATAGAGAAAGGGAA | 4.33 | 3.16 | 0.082 | 2.64 | 0.457 | 4.44 | 3.06 | 3.83 | 1.33 | 2.81
ACTTACGGGTCAACGAGGCTATAGCACGCGTATA | 7.11 | 4.24 | 0.0789 | 3.85 | 0.747 | 5.82 | 5.21 | 4.87 | 1.81 | 3.64
ACTCGGAGTACAAAGGTCAGAGCTACGCCAGTGA | 4.23 | 4.12 | 1.57 | 3.56 | 0.437 | 5.17 | 8.46 | 7.54 | 7.42 | 8.33
AGAATGAGGTTACCATAGATCAGGGAAACGCTTG | 1.71 | 6.81 | -0.421 | 3.61 | -0.0924 | 3.14 | 2.41 | 2.09 | 0.706 | 1.29
CCTTCTGGGCCACGAAAGGTCATTGATTCAGTGA | 4.23 | 5.51 | 4.66 | 4.55 | 0.628 | 4.97 | 3.74 | 4.4 | 1.82 | 3.94
GCCTACGGGTCAAAGGTTATAGCATGAATAGAAT | 7.04 | 5.56 | 0.447 | 5.59 | -0.175 | 6.6 | 10.4 | 8.66 | 7.8 | 9.24
CCTACTGGGGCATCAGGTCATTGATATCAACGTT | 1.51 | 1.23 | 1.04 | 1.47 | -0.819 | 3.15 | 4.22 | 4.7 | 2.26 | 4.13
CATTACGGGTCAAGGTTATAGCACGGGTGGTACG | 5.89 | 5.21 | 1.53 | 3.61 | 1.18 | 5.27 | 5.67 | 5.45 | 2.22 | 4.39
TAGCCTAGGTCATTCAGGGGCCAGTATTGAAAGC | 4.17 | 3.5 | 0.907 | 3.03 | 0.763 | 3.43 | 1.63 | 2.22 | 0.291 | 1.32
TCTAGCAGGCCAGTGGGTCACTCAAGAGGTACGG | 0.165 | 0.09 | -0.387 | 0.111 | -1.21 | 1.83 | 1.59 | 2.19 | 1.78 | 2.09
CCGACTGGCGCAGAAAGGTTACCATACCATCCGG | 0.0917 | 0.658 | -0.132 | 0.749 | -1.07 | 1.8 | 0.613 | 1.16 | -0.315 | 0.337
CCTGCTAGGTCAATGGCCAGCTAAAGCAGCTCGC | 3.11 | 2.72 | -0.17 | 1.39 | -0.454 | 2.73 | 1.84 | 2.65 | 0.293 | 1.8
TCTAGTTGATCAAAGGTCACACACTCGAAATGCG | 5.64 | 5.85 | 3.84 | 5.63 | 1.9 | 5.8 | 7.89 | 7.86 | 7.94 | 8.62
CAAATTAGGTCACGAAAGGTCAAAGTCGAATGAC | 7.62 | 8.19 | 7.52 | 7.45 | 3.07 | 6.87 | 10.1 | 8.6 | 6.67 | 8.69
CAAACTAGGGCAAGGTCAAAGTCGGTTTGTGCCA | 5.18 | 4.46 | 2.44 | 3.77 | 0.468 | 5.56 | 7.92 | 6.99 | 4.88 | 7.3
CCTAGCAGGCCAATCTGGGTCCCTCAAGGCTTGA | -0.114 | -0.609 | -0.704 | -0.838 | -1.11 | -0.178 | -0.823 | -0.653 | -1.08 | -0.919
CGAACTAGGTCAAGGATAGTGAATCTCCGCACGC | 3.06 | 1.9 | 0.0332 | 1.36 | -0.0688 | 4.56 | 7.74 | 6.47 | 4.24 | 6.39

Sequence | PBM binding z-score [1] | PBM binding z-score [2] | PBM binding z-score [3] | PBM binding z-score [4] | PBM binding z-score [5] | PBM binding z-score [6] | PBM binding z-score [7] | PBM binding z-score [8] | PBM binding z-score [9] | PBM binding z-score [10]
TCATCTAGGTAAAGGTGAAAGTCGAACGATATGA | 1.37 | 1.5 | 0.00636 | 1.3 | 0.134 | 3.3 | 3.93 | 4.83 | 4.58 | 4.92
CCGACTGGGGCAGAAGGGTTACCATACCATCCGG | -0.34 | -0.358 | -0.422 | -0.143 | -0.958 | 0.847 | 1.13 | 1.14 | -0.416 | 0.389
CCGACTGGGGCATGGTTACCATAACGCACAGCCA | -0.978 | -0.621 | -0.461 | -0.438 | -1.07 | 0.0592 | 1.31 | 1.11 | -0.195 | 0.273
CCTCGGAGGACAACAGGAGGTCCGAGCTGCCAGA | -0.13 | -0.509 | -0.575 | -1.1 | -0.867 | -0.795 | -0.182 | -0.921 | -0.862 | -0.99
CCGACTGGGGCATAAGGTTAACATAAGCCAGCCC | 0.54 | 1.08 | -0.335 | 0.945 | -1.21 | 2.22 | 2.6 | 3.42 | 1.27 | 2.84
CCTATTAGCTGACCATAAGGGCAACCGAAGCTCG | 0.524 | 0.335 | 0.221 | 0.0745 | 0.36 | 0.273 | 0.333 | -0.0328 | -0.243 | -0.184
ACTAGTTGGTCAGCTGAAGTCACACACAATTCGG | -0.0902 | -0.0916 | 0.115 | 0.118 | 0.19 | -0.0344 | 0.754 | 0.0912 | -0.0266 | 0.0351
CCTGCTAGGTCAATGGGCAGCTAAAGCAGCTCGC | 1.94 | 1.62 | -0.481 | 0.861 | -0.588 | 2.59 | 2.02 | 3.18 | 0.64 | 2.19
GCGACTGGGGCATCAGCAGGTTACCATAACTTAA | 0.0865 | 0.156 | 0.0275 | 0.704 | -0.886 | 1.33 | 1.21 | 1.03 | 0.757 | 0.397
TCATATAGGTAAAGGTGACAGTCGAACGATATGA | 0.847 | 1.04 | 0.0349 | 0.847 | -0.211 | 2.88 | 3.72 | 4.32 | 4.16 | 4.4
CGTCAATGTTCAAGGTAACGTAACAGAAAGCAGC | -0.00254 | -0.129 | -0.233 | 0.0792 | 0.0791 | -0.0522 | 0.532 | 0.03 | 0.263 | 0.00705
TCATATAGGTAATACAGGTGAACGTCGGCATCTA | 0.964 | 1.09 | 0.498 | 1.15 | 0.51 | 1.98 | 1.72 | 2.78 | 4.08 | 3.27
TAGCCTACGTCATGCGGGCCAGTATAGTGTCGGC | -0.993 | -0.942 | -0.548 | -1.15 | -0.753 | -0.592 | 0.156 | -0.778 | -0.767 | -0.769
CGTCCAAGGTCAAGTTCAGTGAAAGAGACTCGAA | 8.18 | 5.89 | 2.13 | 4.76 | 2.42 | 5.94 | 5.62 | 5.92 | 2.3 | 4.88
ACGAGTTGGTCAGCTGAGGTCACACACAATTCGG | 3.59 | 3.08 | 1.81 | 3.17 | -0.229 | 3.6 | 1.64 | 2.17 | 0.283 | 1.3
GCATATAGGTAATACGAGGTGAAAGTCCGATTGT | 2.16 | 2.66 | 0.407 | 0.883 | -0.463 | 1.76 | 1.44 | 1.38 | 0.459 | 0.853
CCTTACGGGACACGAGGTTATAGCACGACGAGCG | 0.657 | 0.725 | 0.391 | 0.535 | -0.204 | 1.27 | 1.38 | 0.573 | 0.0152 | 0.477
CCTTACGGGTCAATGTTATAGCACGGGTGGTACG | 4.09 | 2.96 | 0.175 | 2.61 | 0.428 | 3.96 | 3 | 3.22 | 1.1 | 2.16
TAGGCTAGGTCATGGGCCAGTATACCACGCGAAC | 4.91 | 3.13 | 0.324 | 2.18 | -0.308 | 4.03 | 4.36 | 4.24 | 1.3 | 3.18
